# Records with an inconclusive call do not appear. Entries that show only a call come without a potency. Activity calls are given as the source filed them. Unless noted, calls come from the whole dose curve.
# Biological target: Glucocorticoid receptor (Homo sapiens) (UniProt P04150)
# Test: qHTS assay for small molecule antagonists of glucocorticoid receptor signaling (AID 588533; active = well fitted inhibition curve with a large enough effect in the signal ratio, with a control signal flat, not every such curve was filed as active; the % refers to the signal ratio;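 note: cells stimulated with 2 nM dexamethasone as agonist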)
# Settings: HeLa MMTV-bla, GRE beta-lactamase ratio, antagonist mode, 18 h; series mostly up to 76.8 µM
# Summary of the method: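 Antagonist-mode qHTS: compound titrations added to GRE-bla HeLa cells, then dexamethasone 2 nM final; 18 h, 37 C. CCF4 FRET fluorescence normalized to dexamethasone and DMSO; IC50 from Hill fit.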
# Sequence of Glucocorticoid receptor (Homo sapiens) (P04150 whole entry, looked up): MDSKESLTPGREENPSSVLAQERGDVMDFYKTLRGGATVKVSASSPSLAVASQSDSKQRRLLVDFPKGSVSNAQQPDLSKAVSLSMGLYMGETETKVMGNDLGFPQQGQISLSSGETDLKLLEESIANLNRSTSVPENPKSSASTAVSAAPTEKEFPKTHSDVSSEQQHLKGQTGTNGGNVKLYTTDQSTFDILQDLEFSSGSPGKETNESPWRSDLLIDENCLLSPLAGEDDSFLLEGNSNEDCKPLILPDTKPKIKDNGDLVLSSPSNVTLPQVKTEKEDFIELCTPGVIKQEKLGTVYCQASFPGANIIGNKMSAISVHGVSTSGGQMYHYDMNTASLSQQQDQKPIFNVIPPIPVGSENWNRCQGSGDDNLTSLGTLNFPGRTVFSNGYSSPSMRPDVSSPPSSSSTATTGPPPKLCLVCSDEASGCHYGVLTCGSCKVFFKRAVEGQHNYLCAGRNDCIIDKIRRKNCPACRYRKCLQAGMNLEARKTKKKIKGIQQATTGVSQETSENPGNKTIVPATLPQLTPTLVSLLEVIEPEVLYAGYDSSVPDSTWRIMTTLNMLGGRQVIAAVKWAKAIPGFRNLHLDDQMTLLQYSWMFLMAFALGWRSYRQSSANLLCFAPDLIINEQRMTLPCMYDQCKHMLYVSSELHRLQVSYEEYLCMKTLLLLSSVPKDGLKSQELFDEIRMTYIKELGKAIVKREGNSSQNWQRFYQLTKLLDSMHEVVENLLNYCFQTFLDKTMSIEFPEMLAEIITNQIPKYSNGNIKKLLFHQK
row,SMILES,Potency
1,Brc1ccccc1,inactive
2,CCSC(=O)Cl,inactive
3,Cc1cccc([N+](=O)[O-])c1,inactive
4,Nc1c(Cl)c(Cl)nc(C(=O)O)c1Cl,inactive
5,CC(C)(C)OOC(C)(C)C,inactive
6,C=C(C)C(=O)OCC1CO1 (stereo unspecified),inactive
7,O=[N+]([O-])c1ccc(Cl)c(Cl)c1,inactive
8,C=CC(=C)C,inactive
9,Nc1ccccc1Cl,inactive
10,Clc1ccc2ccccc2c1,inactive
11,[O-][Br+2]([O-])O,inactive
12,Clc1nc(Cl)nc(Nc2ccccc2Cl)n1,inactive
13,OCC1CO1 (stereo unspecified),inactive
14,C=CCOC(=O)c1ccccc1N,inactive
15,C=CC(N)=O,inactive
16,CC(C)(c1ccccc1)c1ccc(O)cc1,inactive

row,SMILES,Potency
1,CCN(CC)c1ccccc1,inactive
2,S=C=Nc1cccc2ccccc12,inactive
3,N#CCCCl,inactive
4,O=NN(CCO)CCO,inactive
5,C=CCOC(C)=O,inactive
6,CCCC(=O)Cl,inactive
7,NC(=S)Nc1ccccc1,inactive
8,O=C(Cl)/C=C/C(=O)Cl,inactive
9,ClCBr,inactive
10,C=CC(=O)OCC,inactive
11,c1nc[nH]n1,inactive
12,c1ccc2c(c1)CCCC2,inactive
13,CCCSC(=O)Cl,inactive
14,O=NN(c1ccccc1)c1ccccc1,inactive
15,C1CCC2CCCCC2C1 (stereo unspecified),inactive
16,CC(O)CCl (stereo unspecified),inactive

# Biological target: Peroxisome proliferator-activated receptor delta (Homo sapiens) (UniProt Q03181)
# Test: qHTS assay for small molecule agonists of peroxisome proliferator-activated receptor delta signaling (AID 588534)
# Settings: HEK293T PPARdelta-UAS-bla, beta-lactamase ratio, 18 h; series mostly up to 76.7 µM
# Summary of the method: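 Agonist-mode beta-lactamase reporter readout (CCF4 dye, 2 h at RT) after 18 h at 37 °C exposure to a titration; Hill-equation fitting gave EC50 and maximal response.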
# Sequence of Peroxisome proliferator-activated receptor delta (Homo sapiens) (Q03181 whole entry, looked up): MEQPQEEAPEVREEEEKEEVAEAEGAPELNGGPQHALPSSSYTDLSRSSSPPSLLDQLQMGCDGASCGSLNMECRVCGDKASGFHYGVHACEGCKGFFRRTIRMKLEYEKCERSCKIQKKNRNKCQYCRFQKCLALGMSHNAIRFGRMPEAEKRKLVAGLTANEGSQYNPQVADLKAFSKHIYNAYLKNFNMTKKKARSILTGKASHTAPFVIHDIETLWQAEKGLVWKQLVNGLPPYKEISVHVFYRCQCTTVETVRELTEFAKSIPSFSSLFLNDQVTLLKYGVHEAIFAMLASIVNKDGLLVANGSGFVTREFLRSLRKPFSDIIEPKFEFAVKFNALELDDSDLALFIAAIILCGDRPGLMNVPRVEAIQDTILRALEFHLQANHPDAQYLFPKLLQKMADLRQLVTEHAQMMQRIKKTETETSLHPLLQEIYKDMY
row,SMILES,outcome
1,Brc1ccccc1,inactive
2,C=C(C)C#N,inactive
3,CCSC(=O)Cl,inactive
4,Cc1cccc([N+](=O)[O-])c1,inactive
5,CC(C)(C)OOC(C)(C)C,inactive
6,C=C(C)C(=O)OCC1CO1 (stereo unspecified),inactive
7,O=[N+]([O-])c1ccc(Cl)c(Cl)c1,inactive
8,C=CC(=C)C,inactive
9,Cc1ccc2ccccc2c1,inactive
10,Nc1ccccc1Cl,inactive
11,[O-][Br+2]([O-])O,inactive
12,Clc1nc(Cl)nc(Nc2ccccc2Cl)n1,inactive
13,C=CCOC(=O)c1ccccc1N,inactive
14,C=CC(N)=O,inactive
15,CC(C)(c1ccccc1)c1ccc(O)cc1,inactive
16,CCCC(=O)Cl,inactive
17,NC(=S)Nc1ccccc1,inactive
18,O=C(Cl)/C=C/C(=O)Cl,inactive
19,C=C(Cl)Cl,inactive
20,ClCBr,inactive
21,C=CC(=O)OCC,inactive
22,c1nc[nH]n1,inactive
23,CCCSC(=O)Cl,inactive
24,CC(O)CCl (stereo unspecified),inactive

# Source: PubChem BioAssay (NCATS)
